The source of these data is PubChem BioAssay (NCI).

This is part of a sample that, as a whole, favours compounds with a hit. Of some 83,000 tested, about 20% had one in any assay.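 Method: cells in 96-well plates; compound added at one concentration; 48 h incubation; percent growth measured; values under 10 scored active.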 Unmarked numbers belong to inactive results. Calls of active or inactive are those of the source.

Common to all, as to test: NCI-60 one-dose screen, 48 h (100 = growth as untreated, 0 = no growth, -100 = all killed)
One experiment deals with SK-MEL-2 melanoma. The following applies: 10 µM.
In another experiment the test system is EKVX NSCLC. The following applies: 10 µM unless noted.
Another experiment has as its system SN12C renal. The settings on record: 10 µM unless noted.
The subject of the next experiment is UO-31 renal. The following applies: 10 µM unless noted.
In the next experiment the test system is TK-10 renal. The following applies: 10 µM unless noted.
The next experiment deals with ACHN renal. The following applies: 10 µM unless noted.
Another experiment concerns CAKI-1 renal. The settings on record: 10 µM unless noted.
Another experiment has as its system CCRF-CEM leukemia. The following applies: 10 µM unless noted.
The next experiment relates to MOLT-4 leukemia. The following applies: 10 µM unless noted.
A further experiment concerns SR leukemia. The following applies: 10 µM unless noted.
A further experiment has as its system RPMI-8226 leukemia. The settings on record: 10 µM unless noted.
Another experiment deals with OVCAR-8 ovarian. The settings on record: 10 µM unless noted.
Another experiment has as its system OVCAR-5 ovarian. The following applies: 10 µM unless noted.
The next experiment relates to OVCAR-4 ovarian. The settings on record: 10 µM unless noted.
In another experiment the test system is SK-OV-3 ovarian. The following applies: 10 µM unless noted.
The next experiment relates to IGROV1 ovarian. The settings on record: 10 µM unless noted.
A further experiment deals with OVCAR-3 ovarian. The settings on record: 10 µM unless noted.
A further experiment has as its system HS 578T breast. The settings on record: 10 µM.
A further experiment has as its system NCI/ADR-RES ovarian. The following applies: 10 µM unless noted.
The next experiment concerns A498 renal. The settings on record: 10 µM unless noted.

In the case of `CCCCCCCC(=O)SCC/C=C/[C@@H]1CC(=O)NCc2cc(ccn2)C2=N[C@@](C)(CS2)C(=O)N[C@@H](C(C)C)C(=O)O1`, the growth with SK-MEL-2 melanoma was -2.2% (active); with EKVX NSCLC it was 19.9%; in the experiment with SN12C renal it was 21.9%; in the experiment with UO-31 renal, -10.5% (active); in the experiment with TK-10 renal, -15.6% (active); in the experiment with ACHN renal, -17.2% (active). Further, the growth in the experiment on CAKI-1 renal was -54.4% (active); in the experiment with CCRF-CEM leukemia it was 39%; with MOLT-4 leukemia it was 12.8%; in the experiment on SR leukemia it was 14.3%; in the experiment with RPMI-8226 leukemia it was 13.6%; with OVCAR-8 ovarian, 6.26% (active). The growth is 2.85% (active) in the experiment with OVCAR-5 ovarian; 10.9% with OVCAR-4 ovarian; -22.6% (active) in the experiment with SK-OV-3 ovarian; -8.98% (active) with IGROV1 ovarian; -22.9% (active) in the experiment on OVCAR-3 ovarian; -8.43% (active) with HS 578T breast. The growth in the experiment on NCI/ADR-RES ovarian is 4.18% (active).
Take `Cc1ccc(N=C2CSc3nnc(-c4csc5c4CCCC5)n3N2)cc1`: the growth is 61.6% in the experiment with SK-MEL-2 melanoma; 41.9% with EKVX NSCLC; 48.5% in the experiment with SN12C renal; 57.9% in the experiment on UO-31 renal; 78.9% in the experiment with TK-10 renal; 52% in the experiment on ACHN renal. Also, the growth was 12.1% with A498 renal; 16.8% in the experiment with CCRF-CEM leukemia; 23.2% in the experiment on MOLT-4 leukemia; 32.2% in the experiment on SR leukemia; 24.7% in the experiment on RPMI-8226 leukemia; 35.1% in the experiment on OVCAR-8 ovarian. For the same molecule, the growth with OVCAR-5 ovarian was 54.4%; in the experiment with OVCAR-4 ovarian, 62.1%; in the experiment with SK-OV-3 ovarian, 27.6%; with IGROV1 ovarian, 53.3%; in the experiment with OVCAR-3 ovarian, -21.4% (active); with HS 578T breast it was 38.8%. Further, the growth in the experiment on NCI/ADR-RES ovarian is 1.16% (active).
For the molecule `O=C(NO)c1ccc(Cn2c(=O)n(CCc3ccccc3)c(=O)c3ccccc32)cc1`, the growth with SK-MEL-2 melanoma is 45.7%; in the experiment on EKVX NSCLC, 38.8%; with SN12C renal it was 38.5%; in the experiment with UO-31 renal, 17.3%; in the experiment on TK-10 renal, 43.4%; in the experiment with ACHN renal, 25.8%. Besides, the growth in the experiment on CAKI-1 renal is 27.2%; with CCRF-CEM leukemia, 4.6% (active); in the experiment with MOLT-4 leukemia, 3.88% (active); in the experiment on SR leukemia, 20%; with RPMI-8226 leukemia, 25.8%; with OVCAR-8 ovarian it was 20.2%. Also, the growth in the experiment on OVCAR-5 ovarian was 76.5%; in the experiment with OVCAR-4 ovarian it was 19.2%; in the experiment on SK-OV-3 ovarian it was 26.3%; in the experiment on IGROV1 ovarian it was 41%; with OVCAR-3 ovarian it was 13.8%; in the experiment on HS 578T breast it was 68.9%. In addition, in the experiment on NCI/ADR-RES ovarian, the growth was 57.5%.
In the case of `Cc1ccsc1C(NC(=O)c1ccccc1)c1cc(Cl)c2cccnc2c1O` (stereo not given), the growth was 12.6% with SK-MEL-2 melanoma; 18.2% in the experiment on EKVX NSCLC; 23.2% in the experiment on SN12C renal; 2.22% (active) in the experiment with UO-31 renal; 27.6% in the experiment with TK-10 renal; 10.8% with ACHN renal. Moreover, the growth in the experiment with CAKI-1 renal is 15.7%; in the experiment with MOLT-4 leukemia, 14.6%; in the experiment with SR leukemia, 13.2%; in the experiment with RPMI-8226 leukemia, 13.8%; in the experiment with OVCAR-8 ovarian it was 8.81% (active); in the experiment on OVCAR-5 ovarian, 46.9%. In addition, the growth was 32% with OVCAR-4 ovarian; 16% with SK-OV-3 ovarian; 13.1% with IGROV1 ovarian; 18.8% with OVCAR-3 ovarian; 31.5% in the experiment on HS 578T breast; 7.05% (active) in the experiment with NCI/ADR-RES ovarian.
Consider `CCC1(/C=N/NC(N)=S)NC(=O)NC1=O` (stereo not given), for which the growth was 109% in the experiment with SK-MEL-2 melanoma; 104% with EKVX NSCLC; 95.6% in the experiment with SN12C renal; 87.5% in the experiment with UO-31 renal; 102% in the experiment with TK-10 renal; 109% with ACHN renal. The growth in the experiment with CAKI-1 renal is 94.1%; with MOLT-4 leukemia it was 90%; with SR leukemia, 91.1%; with RPMI-8226 leukemia, 103%; in the experiment with OVCAR-8 ovarian it was 98.1%; in the experiment on OVCAR-5 ovarian, 109%. For the same molecule, the growth in the experiment with OVCAR-4 ovarian was 109%; in the experiment on SK-OV-3 ovarian it was 83.9%; in the experiment on IGROV1 ovarian, 113%; with OVCAR-3 ovarian, 119%; in the experiment with HS 578T breast, 104%; with NCI/ADR-RES ovarian, 111%.
In the case of `C=CCCCC(=O)CCC(=O)OCC1O[C@@H](O[C@@H]2C(O)[C@@H](OC(C)=O)C(C)O[C@H]2O[C@H](CC=C)CCCCC)C(O)[C@@H](OC(=O)/C(C)=C/C)[C@@H]1OC(=O)/C=C/c1ccccc1` (stereo not given in full), the growth in the experiment with SK-MEL-2 melanoma was 4.44% (active); in the experiment with EKVX NSCLC, 30.5%; in the experiment with SN12C renal it was 3.86% (active); in the experiment with UO-31 renal, 24.5%; with TK-10 renal it was 27%; in the experiment with ACHN renal it was 23.4%. Also, the growth is 52.5% in the experiment on A498 renal; 29.2% in the experiment with CCRF-CEM leukemia; 26.7% in the experiment with MOLT-4 leukemia; -12.4% (active) in the experiment with SR leukemia; -1.27% (active) in the experiment with RPMI-8226 leukemia; 42.1% in the experiment with OVCAR-8 ovarian. The growth with OVCAR-5 ovarian was 53.5%; with OVCAR-4 ovarian, 42.4%; in the experiment on SK-OV-3 ovarian, 40.6%; in the experiment with IGROV1 ovarian, 35.1%; in the experiment with OVCAR-3 ovarian it was 26%; in the experiment on HS 578T breast, 35.9%. In the experiment with NCI/ADR-RES ovarian, the growth was 49.2%.
Turning to `CC(N)C(Cc1ccc(Cl)cc1)c1ccc(Cl)cc1` (stereo not given), the growth in the experiment with SK-MEL-2 melanoma was -58% (active); in the experiment with EKVX NSCLC it was 83.7%; with SN12C renal, 87%; in the experiment on UO-31 renal, 55.8%; with TK-10 renal, 45.5%; with ACHN renal, 80.5%. Moreover, the growth in the experiment on CAKI-1 renal is 59.6%; in the experiment on CCRF-CEM leukemia it was 65.6%; with MOLT-4 leukemia, 34.9%; with SR leukemia, -9.14% (active); in the experiment on RPMI-8226 leukemia, 25.3%; with OVCAR-8 ovarian, 71.5%. The growth with OVCAR-5 ovarian is 77.9%; with OVCAR-4 ovarian it was 71.7%; in the experiment on SK-OV-3 ovarian, 81.9%; with IGROV1 ovarian it was 77.8%; in the experiment on OVCAR-3 ovarian, 87.2%; with HS 578T breast it was 71.6%. Also, the growth in the experiment on NCI/ADR-RES ovarian was 87.5%.
Consider `COc1ccc2c(CCCC(c3ccccc3)c3ccccc3)c3[n+](cc2c1OC)CCc1cc2c(cc1-3)OCO2`, for which the growth in the experiment with SK-MEL-2 melanoma was -52.4% (active); with EKVX NSCLC, 14.9%; in the experiment on SN12C renal, -65.6% (active); in the experiment on UO-31 renal it was 5.46% (active); in the experiment on TK-10 renal it was -30.7% (active); with ACHN renal, 11.6%. The growth with CAKI-1 renal was 57.7%; in the experiment on CCRF-CEM leukemia, 5.53% (active); in the experiment on MOLT-4 leukemia, -20.5% (active); in the experiment on SR leukemia, -35% (active); with RPMI-8226 leukemia, -38.8% (active); in the experiment with OVCAR-8 ovarian, -47.6% (active). Besides, the growth was 31.8% with OVCAR-5 ovarian; -81.3% (active) in the experiment with OVCAR-4 ovarian; -13.4% (active) in the experiment on SK-OV-3 ovarian; 5.13% (active) in the experiment on IGROV1 ovarian; -74.6% (active) in the experiment with OVCAR-3 ovarian; -16.8% (active) with HS 578T breast. For the same molecule, the growth in the experiment with NCI/ADR-RES ovarian was 71.7%.
